# Experimental data published in PubChem BioAssay (NCATS).
# Inconclusive results are not listed. Active and inactive are the calls of the source. Calls come from the whole dose curve; as a rule, active = well fitted cell-killing curve with a large enough effect; inconclusive = small, poorly fitted or top-dose-only effect; inactive = no such curve, though single readings can be large or run the other way.
# Assay: qHTS of pediatric cancer cell lines to identify multiple opportunities for drug repurposing: Primary screen for Saos-2 cells (AID 1347097); note: nearly all actives have a fitted effect of over 40% in size
# Conditions: Saos-2 viability, CellTiter-Glo ATP luminescence, 48 h; series mostly up to 46 µM; activity change, negative = cytotoxic: at the top concentration
# Source text: Drug repurposing or repositioning has been offered as a strategy for drug development in oncology programs. This approach has special potential for childhood cancers and other rare or orphan diseases, where the expected return on new drug development has been a disincentive to pharmaceuticals. […] In this project we exploit the poly-pharmacology of drugs to discover new indications via phenotypic screening of a panel of 19 well-characterized cell lines derived from solid tumors seen in children and adolescents. The goal is to identify approved drugs with previously unrecognized anticancer properties that has the potential to reveal new mechanisms and biological processes involved in carcinogenesis or drug resistance. We employed a titration-based paradigm (quantitative high-throughput screening or qHTS), where all compounds were tested at multiple concentrations for their effect on cell viability. Concentration-response curves (CRCs) were derived directly from the primary screen, and both potency and efficacy values were used to identify compounds with robust bioactivity profiles. We screened the NIH Chemical Genomics Center (NCGC) Pharmaceutical Collection (NPC) and Mechanism Interrogation Plate (MIPE) small molecule collections of approved and investigational compounds against these cell lines; and measured metabolically active cells after 48 hours of compound treatment as a proxy for cell viability. […] Assay Submitter: Nathalia J. Martinez, National Center for Advancing Translational Sciences, National Institutes of Health, Rockville, MD, USA; email: natalia.martinez@nih.gov Shen, M et al. Quantitative high-throughput phenotypic screening of pediatric cancer cell lines identifies multiple opportunities for drug repurposing. Oncotarget 2017 Dec 19;9(4):4758-4772. PMID 29435139.
# The cells were obtained from University of North Carolina (UNC), Pediatric Preclinical Testing Program (PPT), and Coriell Institute (CI). qHTS cell viability assay: Cells were assayed in growth media at a density of 500-1,000 cells/well. Five microliters of cells were dispensed into 1,536-well, white, solid-bottom, TC-treated plates (Greiner Bio One) using a multidrop dispenser and incubated at 37 degrees C, 5% CO2, under a humidified atmosphere for 5 hours. Twenty-three nanoliters of compounds and controls (neutral control DMSO or positive control bortezomib at final concentration of 2.3 µM) were subsequently transferred by Kalypsys pintool. For primary screens, the MIPE collection was tested at 11-point dilutions (final concentrations range from 0.78 nM to 46 µM) and the NPC collection at 8-point dilutions (final concentrations range from 0.59 nM to 46 µM). Compounds tested in follow-up screens were assayed at 11-point dilutions. Cells were incubated for 48 hours, followed by addition of 3 µL of CellTiter-Glo (Promega). After a 15 min incubation at room temperature, samples were analyzed for luminescence intensity using a ViewLux High-throughput CCD imager equipped with clear filters.
# % is set by controls: 0 for no effect and ±100 for the full control effect; potency is the fitted concentration of half-maximal effect.
Compound,Potency,"activity change, negative = cytotoxic"
CC1=C(O)C(=O)C=C2C1=CC=C1[C@@]2(C)CC[C@@]2(C)[C@@H]3C[C@](C)(C(=O)O)CC[C@]3(C)CC[C@]12C,2.35 µM (active),–
CC(=O)N(C)c1cccc(-c2ccnc3c(C(=O)c4cccs4)cnn23)c1,–,-2.77% (inactive)
CC=C(C)C(=O)O[C@H]1C(C)=C2[C@@H]3OC(=O)[C@@](C)(O)[C@@]3(O)[C@@H](OC(=O)CCC)C[C@](C)(OC(C)=O)[C@@H]2[C@@H]1OC(=O)CCCCCCC,0.0743 µM (active),–
CC(C)N(CCNC(=O)CN1CCCC1=O)C(C)C,–,-2.28% (inactive)
Oc1ccc2c3c1O[C@H]1c4[nH]c5c(c4C[C@@]4(O)[C@@H](C2)N(CC2CC2)CC[C@]314)C[C@@]1(O)[C@H]2Cc3ccc(O)c4c3[C@@]1(CCN2CC1CC1)[C@H]5O4,–,2.78% (inactive)
CC1=NN=C(c2ccc(N)cc2)c2cc3c(cc2C1)OCO3,–,10.9% (inactive)
C=C[C@@H]1CN2CCC1C[C@@H]2[C@@H](O)c1ccnc2ccccc12 (stereo not given in full),26.4 µM (active),–
CN(C)[C@@H]1C(=O)C(C(N)=O)=C(O)[C@@]2(O)C(=O)C3=C(O)c4c(O)cccc4[C@@](C)(O)[C@H]3[C@H](O)[C@@H]12,–,16.1% (inactive)
O=[N+]([O-])c1ccc([As](=O)(O)O)cc1,–,28.6% (inactive)
CCC(=O)O[C@@H]1C=C2CCC3C(CCC4(C)C3CC[C@@H]4OC(=O)CC)C2CC1 (stereo not given in full),–,12.7% (inactive)
CC(=O)[O][Hg][c]1ccccc1,0.668 µM (active),–
O=C(O)c1cc(Oc2ccc(C(F)(F)F)cc2Cl)ccc1[N+](=O)[O-],–,8.77% (inactive)
C=CC(=O)NCNC(=O)C=C,–,-24.9% [at 92.7 µM] (inactive)
NC1=NC(=O)N2CC12 (stereo not given),13.2 µM (active),–
COc1ccc2c(c1)[C@]13CCCCC1C(C2)N(C)CC3 (stereo not given in full),–,-10.6% (inactive)
O=C(Oc1ccc([N+](=O)[O-])cc1)N1CCC(C(O)(c2ccc3c(c2)OCO3)c2ccc3c(c2)OCO3)CC1,–,-6.26% (inactive)
CO[C@H]1CCC(O[C@H]2C[C@H]([C@]3(C)CC[C@]4(C[C@H](O)[C@@H](C)[C@@H]([C@@H](C)C=C(C)C(=O)[C@H](C)C[C@H](C)C(=O)O)O4)O3)O[C@]3(O[C@@H]([C@H]4O[C@@](O)(CO)[C@H](C)C[C@H]4C)C[C@H]3C)[C@H]2C)O[C@H]1C (stereo not given in full),2.64 µM (active),–
CS(=O)(=O)c1ccc(C(=O)C2C(=O)CCCC2=O)c([N+](=O)[O-])c1,–,56.8% [at 92.7 µM] (inactive)
Nc1ccc([N+](=O)[O-])cc1,–,11% [at 92.7 µM] (inactive)
CCOCCOC(C)=O,–,-14.6% [at 92.7 µM] (inactive)

Compound,Potency,"activity change, negative = cytotoxic"
CC(=CCCC1=CCC(C2=CC(=O)OC2O)OC1O)CCC1=C(C)CCCC1(C)C (stereo not given),–,-7.54% (inactive)
NC1CC1c1ccccc1 (stereo not given),–,13% (inactive)
c1ccc2c(CN3CCNCC3)cccc2c1,–,-8.17% (inactive)
COc1ccc(CC2NCCc3cc(OC)c(OC)cc32)cc1OC (stereo not given),–,3.9% (inactive)
COc1ccc(C(c2ccc(OC)cc2)C(Cl)(Cl)Cl)cc1,30.3 µM (active),–
CCc1c(C(=O)C(N)=O)c2c(OCC(=O)O)cccc2n1Cc1ccccc1,–,23.1% (inactive)
CN[C@@H]1Cc2cccc3[nH]c(=O)n(c23)C1,–,8.85% (inactive)
O=[N+]([O-])c1cc([N+](=O)[O-])c2ccccc2c1,–,45.9% [at 92.7 µM] (inactive)
C=C1C[C@H]2[C@H]3CCC(=O)[C@@]3(C)CC[C@@H]2[C@@]2(C)C=CC(=O)C=C12,–,-26.8% (inactive)
CCOP(=O)(OCC)C(C)NC(=O)N(CCCl)N=O (stereo not given),–,-2.03% (inactive)
Cc1c(N)nc([C@H](CC(N)=O)NC[C@@H](N)C(N)=O)nc1C(=O)N[C@H](C(=O)N[C@@H](C)[C@H](O)[C@@H](C)C(=O)N[C@@H](C(=O)NCCc1nc(-c2nc(C(=O)NCCC[S+](C)C)cs2)cs1)[C@@H](C)O)C(O[C@H]1O[C@H](CO)[C@H](O)[C@@H](O)[C@@H]1O[C@H]1O[C@H](CO)[C@@H](O)[C@H](OC(N)=O)[C@H]1O)c1cnc[nH]1 (stereo not given in full),1.66 µM (active),–
CC(C)N[C@@H]1CCn2c(=O)[nH]c3cccc(c32)[C@@H]1O,5.26 µM (active),–
COC1=CC(C)=C[C@@H](C)[C@@H](O)[C@@H](C)CC(C)=CC=C[C@H](OC)[C@H]([C@@H](C)[C@@H](O)[C@H](C)[C@@]2(O)C[C@@H](O)[C@H](C)[C@@H](C(C)C)O2)OC1=O,29.6 µM (active),–
Cc1ccccc1-n1c(Cn2cnc3c(N)ncnc32)nc2cccc(C)c2c1=O,0.132 µM (active),–
C[C@@H]1O[C@@H](O[C@@H]2C=C3CC[C@@H]4[C@@H](CC[C@]5(C)[C@H](c6ccc(=O)oc6)CC[C@@]45O)[C@@]3(C)CC2)[C@H](O)[C@H](O)[C@H]1O,0.0526 µM (active),–
CC=C(C)C(=O)N[C@@H](c1ccccc1)[C@@H](O)C(=O)O[C@H]1C[C@@]2(O)[C@@H](OC(=O)c3ccccc3)[C@@H]3[C@]4(OC(C)=O)CO[C@@H]4C[C@H](O)[C@@]3(C)C(=O)[C@H](OC(C)=O)C(=C1C)C2(C)C,0.0132 µM (active),–
O=C(O)CCCOc1ccc(Cl)cc1Cl,–,-49.3% [at 92.7 µM] (inactive)
c1cc2c(cc1[C@H]1OC[C@H]3[C@H]1CO[C@H]3c1ccc3c(c1)OCO3)OCO2,–,-14.5% (inactive)
CCCN(CCC)c1c([N+](=O)[O-])cc(S(N)(=O)=O)cc1[N+](=O)[O-],30.6 µM (active),–
CCCCCCCCCC(CC)c1ccc(S(=O)(=O)O)cc1 (stereo not given),30.6 µM (active),–
